# Laboratory results published in PubChem BioAssay (NCATS).
# Calls of active or inactive are those of the source. Calls follow the shape of the dose curve; as a rule, active = well fitted inhibition curve with a large enough effect; inconclusive = small, poorly fitted or top-dose-only effect; inactive = flat fitted curve, though single readings scatter. Where a SMILES comes first, the peptide text is derived from it.
# Target: Luciferin 4-monooxygenase (Photinus pyralis) (UniProt P08659)
# Assay: Primary firefly luciferase (FLuc) qHTS assay for identification of artifact compounds. (AID 1845220); also: nearly all actives have a fitted effect of over 60% in size;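 as to activity change, negative = inhibition: plate controls were DMSO vehicle for no effect and no enzyme for full effect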
# Details: purified firefly luciferase, luminescence, 5 min; series mostly up to 54.1 µM; activity change, negative = inhibition: at the top concentration
# Procedure, shortened: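 In this counter-screen for luciferase artifacts, test compounds met substrate (10 uM each luciferin and ATP) before 10 nM enzyme started the reaction. Light output was measured 5 min later.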
# Potency is read from the fitted curve at half-maximal effect.
Compound,outcome,"activity change, negative = inhibition",Potency
C/C=C/C=C/C=C/C(=O)O[C@@H]1C=C(CO)[C@](O)(CO)[C@@]2(C)CCCC(C)(C)[C@H]12,inactive,,
CC1(C)CC[C@]2(C(=O)O)CC[C@]3(C)C(=CCC4[C@@]5(C)C[C@@H](O)[C@H](O)[C@](C)(CO)C5CC[C@]43C)[C@@H]2[C@@H]1O (some centres undefined),,-14.7% [at 25.7 µM] (inactive),
CC(C)Oc1ccc(-c2nc(-c3cccc4c3CCC4NCCC(=O)O)no2)cc1C#N (centres undefined),,-1.75% (inactive),
O=S(=O)(O)c1ccc(Nc2ncnc3c2ncn3[C@@H]2O[C@H](CO)[C@@H](O)[C@H]2O)cc1,inactive,,
CC(C)(O)C1CC=C(C(=O)OC[C@H]2O[C@@H](OC(=O)C3=CCC(C(C)(C)O)CC3)[C@H](O)[C@@H](O)[C@@H]2O)CC1 (some centres undefined),,2.25% [at 25.7 µM] (inactive),
CCC(C)(C)C1CCc2c(sc(NC(=O)c3ccc(Br)cc3)c2C#N)C1 (centres undefined),,1.7% (inactive),
Fc1ccc(-c2c3cccc(C(F)(F)F)c3nn2Cc2ccc(F)cc2Cl)cc1,inactive,,
C/C=C1/[C@H](O[C@@H]2O[C@H](CO)[C@@H](O)[C@H](O)[C@H]2O)OC=C2C(=O)O[C@@H]3C[C@@H](C(C)CO)[C@H](COC(=O)C[C@H]21)[C@H]3C (some centres undefined),inactive [at 25.7 µM],,
CC(C)=C1CC2[C@](C)(CC[C@@H](OC(=O)C3(C)OC3C)[C@@]2(C)O)CC1=O (some centres undefined),inactive,,
C/C=C(\C)C(=O)O[C@H]1C=CC(=O)O[C@H]1/C=C/[C@H](O)[C@@H](C)O,,-0.348% (inactive),
CC(=O)O[C@@H]1[C@@H](O)[C@H](C)O[C@@H](O[C@H]2[C@@H]3C=CO[C@@H](O[C@@H]4O[C@H](CO)[C@@H](O)[C@H](O)[C@H]4OC(C)=O)[C@@H]3[C@@]3(CO)O[C@@H]23)[C@@H]1OC(=O)/C=C/c1ccc(O)cc1,inactive [at 25.7 µM],,
CSCC[C@H](NC(=O)[C@H](CO)NC(=O)[C@H](CCC(=O)O)NC(C)=O)C(=O)N[C@H](C=O)CC(=O)O (Ac-ESMD-aldehyde),,-5.86% [at 11.6 µM] (inactive),
COC(=O)C(CC1CCCC1)c1ccc(S(C)(=O)=O)cc1 (centres undefined),,1.05% (inactive),
CC(O)C1CCC2C3CCC4CC(OC5OC(C(=O)O)C(O)C(O)C5O)CCC4(C)C3CCC12C (centres undefined),,-20.2% (inactive),
C/C=C(\C)C(=O)OC[C@H]1O[C@@H](O[C@H]2[C@@H](O[C@H]3O[C@H](CO)[C@@H](O)[C@H](O)[C@H]3O[C@@H]3O[C@H](CO)[C@@H](O)[C@H](O)[C@H]3O)O[C@H](COC(=O)/C(C)=C/C)[C@@H](O)[C@@H]2O)[C@H](O)[C@@H](O)[C@@H]1O,,3.78% [at 11.6 µM] (inactive),
CC(C)=CCc1c(O)cc2oc3cc(C)cc(O)c3c2c1C,,,12 µM (active)
C=C1C(OC(C)=O)CCC2(C)CC3(O)OC(=O)C(C)=C3CC12 (centres undefined),,0.0089% (inactive),
C=CC1(C)C=C2CC[C@H]3[C@@](C)(C(=O)O)CCC[C@]3(C)C2CC1 (some centres undefined),inactive,,
CNC(C)C(=O)NC(C(=O)N1CCCC1C(=O)Nc1cccc2ncccc12)C(C)C (centres undefined),inactive,,
Cc1cn(-c2cc(NC(=O)c3ccc(C)c(Nc4nccc(-c5cnccn5)n4)c3)cc(C(F)(F)F)c2)cn1,,-3% (inactive),

Compound,outcome,"activity change, negative = inhibition",Potency
NC(=O)[C@H](Cc1ccccc1)NC(=O)[C@H](CCCN=C(N)N)NC(=O)C12CC3CC(CC(C3)C1)C2,,0.126% [at 11.6 µM] (inactive),
C=C1C2(C)CC3C4(C)C=CC(=O)OC(C)(C)C4CCC3(C)C1(C(=O)OC)C(=O)C(C)(O)C2=O (centres undefined),,2.92% [at 25.7 µM] (inactive),
CC1(C)CC2C(O)C3=C(CC(C)(O)C2C1)C(=O)OC3 (centres undefined),inactive,,
NC(=O)C(O[C@@H]1O[C@H](CO[C@@H]2O[C@H](CO)[C@@H](O)[C@H](O)[C@H]2O)[C@@H](O)[C@H](O)[C@H]1O)c1ccccc1 (some centres undefined),,2.91% [at 25.7 µM] (inactive),
CC(=O)C1CCC(=O)N1Cc1ccccc1 (centres undefined),,1.87% (inactive),
CC1CC(=O)[C@]2(O)C(C(=O)OCCc3ccc(O)c(O)c3)=CO[C@@H](O[C@@H]3O[C@H](CO)[C@@H](O)[C@H](O)[C@H]3O)[C@H]12 (some centres undefined),,3.36% [at 25.7 µM] (inactive),
COC(=O)[C@H](Cc1cccc(C(=N)N)c1)[C@@H](C)NC(=O)c1ccc(-c2cc[n+]([O-])cc2)cc1,,2.55% (inactive),
Cc1ncc(NC(=O)c2ccc(CN3CCN(C)CC3)c(C(F)(F)F)c2)cc1Nc1nccc(-c2cccnc2)n1,inactive,,
CC(=O)OC12CC(C)C(O)C1/C=C(/COC1OC(CO)C(O)C(O)C1O)CCC1C(/C=C(\C)C2=O)C1(C)C (centres undefined),,-1.51% [at 25.7 µM] (inactive),
NC(=O)c1ccc(F)c2c1C[C@@H](N(C1CCC1)C1CCC1)CO2,inactive,,
CC(C(=O)Nc1cc(C#N)ccc1CCCC(=O)O)c1ccc(F)c2ccccc12 (centres undefined),inactive,,
CC(C)c1ccc2c(c1)[C@H](O)CC1[C@@](C)(C(=O)O)CCC[C@]21C (some centres undefined),,-4.79% (inactive),
Cc1ccc([C@@H]2CC=C(C(=O)O)[C@H](c3ccc(C(C)(C)C)cc3)N2S(=O)(=O)c2ccc(C)cc2)cc1,inactive,,
c1cc(-c2cc(C3CCNCC3)[nH]n2)ccn1,,-9.96% [at 25.7 µM] (inactive),
C[C@]1(C2CCCC2)Cc2cc(OCC(=O)O)c(Cl)c(Cl)c2C1=O,inactive,,
CC1=CCC[C@@H]2[C@](CCc3ccoc3)(C(=O)O)[C@H](C)CC[C@@]12C,,2.38% (inactive),
CC1(C)C[C@@H]2[C@H](C1)[C@@]1(C)C[C@]13C(O)OC[C@]3(O)[C@H]2O (some centres undefined),,4.6% (inactive),
CC1=CCC2C(C)(C)CCCC2(C)C1CC12OC1C(O)C(CO)=CC2O (centres undefined),inactive,,
CC(=O)OC[C@]12[C@@H](OC(=O)c3ccoc3)C[C@@H]3[C@@H](OC(C)=O)[C@]1(OC3(C)C)[C@@](C)(O)C[C@H](OC(=O)c1ccoc1)[C@@H]2OC(=O)c1ccoc1,,-1.26% [at 25.7 µM] (inactive),
